# Source: PubChem
# HT1080NT lethal: kills 2HG-producing HT-1080-NT fibrosarcoma cells; HT-1080-NT fibrosarcoma viability, CellTiter-Glo ATP luminescence, 48 h; Potency, µM (top dose mostly 46.1 µM), for inactives: top-dose activity, negative = less viability, usual class: cytotoxic; actives 1.6% (n = 360,000); AID 686970;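 further: NT is the 2HG producing partner of a matched IDH1 knockdown line; 0% = DMSO-treated cells and -100% = media-only wells without cells; nearly all actives have a fitted effect of over 55% in size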
#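 Toxicity toward the 2HG-producing NT line was scored as %Activity, normalised to DMSO and no-cell wells, from CellTiter-Glo luminescence after 48 hours' treatment.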
# ATXN2 expr inh: inhibitors of ATXN2 expression; HEK-293 ATXN2-luciferase reporter, luminescence, 24 h; Potency, µM (doses to about 57 µM), for inactives: at the top dose activity change, negative = inhibition, hits mostly inhibitors; actives 0.72% (n = 360,000); AID 1745845; further: on the % scale 0 is the no-effect control and ±100 the full control effect; nearly all actives have a fitted effect of over 55% in size
#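 qHTS (up to 57 uM final) was run with 24 h compound exposure of reporter cells at 37 °C. Each well was multiplexed: SteadyGlo luminescence measured ATXN2-luciferase expression after a fluorogenic Gly-Phe-AFC viability readout (25 uM final).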
# ATXN viability: viability counter-screen for ATXN expression inhibitors; actives 0.49% (n = 400,000); S2 cells (HEK-293 line with an ATXN2-luciferase reporter) viability, CellTiter-Fluor protease fluorescence, 24 h; AID 651635; Potency, µM (top dose mostly 56.7 µM), hits mostly cytotoxic; further: nearly all actives have a fitted effect of over 40% in size
# HT1080 IDH1KD tx: toxicity to HT-1080 IDH1 knockdown cells (counter line); HT-1080 IDH1 knockdown viability, ATP luminescence, 48 h; actives 2% (n = 360,000); Potency, µM (titrated, usually from 46.1 µM), for the others: at the highest dose activity, negative = toxicity, usual class: cytotoxic; AID 686971;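 further: 0% = DMSO wells and -100% = cell-free medium wells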
#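 Viability of IDH1-knockdown HT-1080 fibrosarcoma cells was assessed by CellTiter-Glo after 48 h at 37 °C with titrated compound; concentration-effect curves were classified by fit quality and response size.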
# TGFb SMAD3 inh: TGF-b pathway inhibition. actives 1.2% (n = 410,000). Potency, µM (doses to about 46.1 µM), inactives show at the highest dose activity, negative = inhibition, most hits filed as inhibitors. HepG2 CAGA-GFP TGF-b/SMAD3 reporter, GFP fluorescence, 18 h; TGF-beta stimulated, 500 pg/mL final; further: on the % scale 0 is the no-effect control and ±100 the full control effect; nearly all actives have a fitted effect of over 65% in size
#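 HEPG2 CAGA-GFP, 1000 cells/well; 2 h settle, 37 C; cpd via pin tool; TGF-b 500 pg/mL final; 18 h, 37 C; GFP imaging ex488/em500-530; %Activity normalised to -TGF-b and +DMSO controls; CRC fit, curve class.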
# HepG2 viability: kills HepG2 cells in TGF-b inhibitor counter-screen. HepG2 CAGA-GFP viability, ATP luminescence, 18 h. actives 0.76% (n = 410,000). Potency, µM (highest dose often 46.1 µM), for the others: at the top dose activity change, negative = cytotoxicity, most hits filed as cytotoxic
#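 CellTiter-Glo luminescence gave cytotoxicity after 18 hours at 37 degrees C. The cells were HepG2 CAGA-GFP in 1% FBS DMEM, stimulated with 500 pg/mL TGF-beta after compound addition. %Activity was normalised to no-cell wells (complete cell-killing) and DMSO (no toxicity), and curves were fitted and classified.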
# * hit, by the source's call; i = inactive; ? = inconclusive; . = no result shown; [ ] = dose if it differs, or a comment. In the library only some 3.8% were active in any assay of this set; here they are far more common. The call rests on the fitted dose curve; in most records, active means well fitted curve in the direction sought with a large enough effect; inconclusive means small, poorly fitted or top-dose-only effect, or another doubt; inactive means no such curve, though single readings can be large; an effect the other way counts as inactive or inconclusive. Potency means the concentration at half of the fitted maximal effect.
SMILES,HT1080NT lethal,ATXN2 expr inh,ATXN viability,HT1080 IDH1KD tx,TGFb SMAD3 inh,HepG2 viability
CCCCCCCCCCCCCCCC(=O)O[C@@H]1CC(C)=C(/C=C/C(C)=C/C=C/C(C)=C/C=C/C=C(C)/C=C/C=C(C)/C=C/C2=C(C)C[C@@H](OC(=O)CCCCCCCCCCCCCCC)CC2(C)C)C(C)(C)C1,.,.,i,.,.,.
CCOC(=O)c1c(S(=O)(=O)N2CCC(C(=O)NCc3ccccc3Cl)CC2)c(C)n(C)c1C,.,1.8%,i,.,?,-3.8%
CCCc1nc2ccc(C)cn2c1Cc1ccccc1,0.4%,0.0%,.,-13.1%,-14.4%,-17.3%
Cc1ccc2c(c1)c1c(n2CC(O)Cn2nc(C)c(Br)c2C)C(=O)CCC1 (configuration not stated),-1.7%,-20.5%,i,-4.3%,30.8%,-4.8%
COc1ccc(/C=N/NC(=O)c2[nH]c3ccc(Cl)cc3c2-c2ccccc2)c(C(=O)O)c1OC,-24.8%,?,.,?,?,-21.0%
Clc1cccc(-c2nc3ccccn3c2Nc2ccc3c(c2)OCCO3)c1,.,?,?,.,?,-18.1%
C=C1C(=O)[C@]23C[C@H]1CCC2[C@@]1(C)C(C[C@@H]3O)[C@](C)(C(=O)OC)CC[C@@H]1OC(C)=O (some centres not stated),2.59µM*,2.51µM*,2.82µM*,1.16µM*,1µM*,5.62µM*
O=C(/C=C\c1ccccc1)Oc1cccc2cccnc12,?,.,?,-22.5%,?,-0.7%
COc1cccc(C(=O)Nc2nc(-c3nnn(-c4ccccc4C(F)(F)F)c3C)ns2)c1,.,-24.5%,i,.,12.6µM*,-54.1%
Cc1c(C(=O)Nc2ccc(F)cc2)oc2ccc(S(=O)(=O)N3CCCCCC3)cc12,.,-28.9%,i,.,-4.0%,-7.7%
O=[N+]([O-])c1cccc(-c2csc(N/N=C/c3cccc(O)c3)n2)c1,?,?,?,18.4µM*,1.2%,-0.8%
CS(=O)(=O)c1nc(-c2ccccc2)cc(-c2ccccc2)c1C#N,23.1µM*,?,.,?,-1.3%,1.6%
CNC(=S)Nc1ccc(N2CCN(c3ccc(C(F)(F)F)cn3)CC2)nc1,-6.4%,?,i,-2.5%,-22.0%,-7.7%
N#CC1=C(N)N(c2ccccc2)C2=C(C(=O)CCC2)C1c1ccsc1 (configuration not stated),11.2µM*,13.3%,i,?,-2.1%,-27.6%
O=C1/C(=C/c2ccc(N3CCCC3)cc2)NC(=S)N1C1CC1,6.31µM*,16.1%,i,7.94µM*,43.1%,-25.8%
COc1ccc(C2C3=C(Nc4ncnn42)c2ccccc2CCC3)cc1 (configuration not stated),-5.5%,-0.8%,i,-2.0%,-30.8%,-1.9%
COc1cccc(/C=N/Nc2ncnc(N)c2[N+](=O)[O-])c1OC,-10.8%,8.91µM*,i,-1.0%,4.3%,-12.5%
Cc1ccc(C)c(N(C)C(=O)C2CCN(S(=O)(=O)c3cccc4nsnc34)CC2)c1,.,?,?,.,?,-21.7%
COc1ccc(-c2nc3scc(CCNS(=O)(=O)c4cccs4)n3n2)cc1,.,.,.,.,-7.2%,-12.7%
COc1ccc(N2CCN(C(=O)CCn3c(=O)[nH]c4cc(OC)c(OC)cc4c3=O)CC2)cc1,.,5.9%,i,.,1.9%,0.0%
Cc1nc2sc(C(=O)N(C)Cc3ccccc3)c(NC(=O)c3ccccc3)c2c(C)c1Cl,.,6.9%,?,.,6.1%,-0.1%
O=C1CCCN1c1ccc(S(=O)(=O)Nc2ccc3c(c2)OCCO3)cc1,5.01µM*,-18.4%,i,?,-26.2%,-0.4%
Cc1ccc(-c2nnc(Nc3ccc(O)cc3)c3ccccc23)cc1S(=O)(=O)NCC1CCCO1 (configuration not stated),.,-24.4%,?,.,6.31µM*,5.1%
COC(=O)c1ccc(-n2c(C)cc(-c3csc(NC(=O)c4ccc(S(=O)(=O)N(C)C)cc4)n3)c2C)cc1,7.2%,-1.3%,i,9.1%,?,12.6µM*
COc1cc(-c2cc(C)c3c(OC)ccc(OC)c3n2)cc2c1OCCN(Cc1cn(C)nc1C)C2,.,.,i,.,.,.
CC(C)(C)C(=O)CSc1n[nH]c(-c2ccccc2)n1,.,.,.,.,-0.3%,-1.6%
COC(=O)c1c(C)[nH]c(C(=O)CSc2ncnc3sc(-c4ccccc4)cc23)c1C,-3.3%,-18.1%,i,-4.1%,-12.8%,3.98µM*
